This note sets out measurements from ChEMBL document CHEMBL1961873, “Compounds: GSK PKIS; Assays: Nanosyn kinase panel” (2012).

The target of test [1] is Mast/stem cell growth factor receptor Kit (Homo sapiens) (UniProt P10721). The conditions noted are these: at 1 µM.
Test [2] relates to Mast/stem cell growth factor receptor Kit (Homo sapiens), P10721 [D816V]. The conditions noted are these: at 0.1 µM.
The test system is the same in test [3]. The conditions noted are these: at 1 µM.
Test [4] deals with Mast/stem cell growth factor receptor Kit (Homo sapiens), P10721 [T670I]. The conditions noted are these: at 0.1 µM.
Chain of Mast/stem cell growth factor receptor Kit (Homo sapiens), P10721 [T670I] (P10721 whole entry T670I): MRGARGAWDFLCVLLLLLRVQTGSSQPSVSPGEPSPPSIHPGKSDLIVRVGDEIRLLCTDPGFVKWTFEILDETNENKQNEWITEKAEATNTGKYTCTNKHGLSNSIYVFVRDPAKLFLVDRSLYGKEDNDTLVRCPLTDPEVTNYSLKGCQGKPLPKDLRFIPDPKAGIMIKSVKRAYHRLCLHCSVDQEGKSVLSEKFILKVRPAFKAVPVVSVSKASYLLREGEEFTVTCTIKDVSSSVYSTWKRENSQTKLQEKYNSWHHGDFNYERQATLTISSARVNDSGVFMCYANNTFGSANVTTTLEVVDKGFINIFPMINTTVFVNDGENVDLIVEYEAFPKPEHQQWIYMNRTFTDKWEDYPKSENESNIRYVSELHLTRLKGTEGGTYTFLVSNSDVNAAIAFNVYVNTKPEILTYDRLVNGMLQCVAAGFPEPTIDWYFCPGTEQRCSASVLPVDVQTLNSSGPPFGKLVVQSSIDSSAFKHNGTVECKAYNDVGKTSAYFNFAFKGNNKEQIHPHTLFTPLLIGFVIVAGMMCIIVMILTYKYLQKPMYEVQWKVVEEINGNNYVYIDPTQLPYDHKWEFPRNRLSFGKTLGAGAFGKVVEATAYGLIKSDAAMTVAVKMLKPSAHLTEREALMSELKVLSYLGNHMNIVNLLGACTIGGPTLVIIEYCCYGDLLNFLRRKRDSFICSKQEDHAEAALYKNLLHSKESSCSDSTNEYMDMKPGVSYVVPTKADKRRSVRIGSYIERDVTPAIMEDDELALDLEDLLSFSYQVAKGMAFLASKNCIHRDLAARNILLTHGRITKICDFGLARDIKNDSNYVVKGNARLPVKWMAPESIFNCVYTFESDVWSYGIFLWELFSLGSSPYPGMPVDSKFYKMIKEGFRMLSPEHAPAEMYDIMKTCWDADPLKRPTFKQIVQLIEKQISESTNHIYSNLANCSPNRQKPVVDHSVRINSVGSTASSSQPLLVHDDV
For test [5] the test system is unchanged. The conditions noted are these: at 1 µM.
Test [6] concerns Mast/stem cell growth factor receptor Kit (Homo sapiens), P10721 [V560G]. The conditions noted are these: at 1 µM.
Chain of Mast/stem cell growth factor receptor Kit (Homo sapiens), P10721 [V560G] (P10721 whole entry V560G): as the sequence (P10721 whole entry T670I) above, with V560G, I670T counted along it
The target of test [7] is Tyrosine-protein kinase Lck (Homo sapiens) (UniProt P06239). The conditions noted are these: at 0.1 µM.
Chain of Tyrosine-protein kinase Lck (Homo sapiens) (P06239 2-509 limits assumed): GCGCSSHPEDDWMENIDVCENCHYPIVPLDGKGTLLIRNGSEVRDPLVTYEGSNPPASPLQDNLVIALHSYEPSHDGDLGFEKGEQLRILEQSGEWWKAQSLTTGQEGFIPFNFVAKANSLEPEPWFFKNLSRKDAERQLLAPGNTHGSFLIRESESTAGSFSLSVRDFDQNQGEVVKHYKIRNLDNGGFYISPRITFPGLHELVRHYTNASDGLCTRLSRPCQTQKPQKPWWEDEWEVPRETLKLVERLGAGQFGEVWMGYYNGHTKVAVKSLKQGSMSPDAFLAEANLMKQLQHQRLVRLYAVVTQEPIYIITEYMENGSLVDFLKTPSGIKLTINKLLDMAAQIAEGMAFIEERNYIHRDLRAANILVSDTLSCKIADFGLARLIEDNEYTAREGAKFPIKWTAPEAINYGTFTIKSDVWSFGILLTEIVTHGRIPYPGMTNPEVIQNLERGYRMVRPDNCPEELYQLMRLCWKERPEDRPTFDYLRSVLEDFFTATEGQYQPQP
Test [8] has the same target. The conditions noted are these: at 1 µM.
The target of test [9] is Leukocyte tyrosine kinase receptor (Homo sapiens) (UniProt P29376). The conditions noted are these: at 0.1 µM.
Chain of Leukocyte tyrosine kinase receptor (Homo sapiens) (P29376 whole entry): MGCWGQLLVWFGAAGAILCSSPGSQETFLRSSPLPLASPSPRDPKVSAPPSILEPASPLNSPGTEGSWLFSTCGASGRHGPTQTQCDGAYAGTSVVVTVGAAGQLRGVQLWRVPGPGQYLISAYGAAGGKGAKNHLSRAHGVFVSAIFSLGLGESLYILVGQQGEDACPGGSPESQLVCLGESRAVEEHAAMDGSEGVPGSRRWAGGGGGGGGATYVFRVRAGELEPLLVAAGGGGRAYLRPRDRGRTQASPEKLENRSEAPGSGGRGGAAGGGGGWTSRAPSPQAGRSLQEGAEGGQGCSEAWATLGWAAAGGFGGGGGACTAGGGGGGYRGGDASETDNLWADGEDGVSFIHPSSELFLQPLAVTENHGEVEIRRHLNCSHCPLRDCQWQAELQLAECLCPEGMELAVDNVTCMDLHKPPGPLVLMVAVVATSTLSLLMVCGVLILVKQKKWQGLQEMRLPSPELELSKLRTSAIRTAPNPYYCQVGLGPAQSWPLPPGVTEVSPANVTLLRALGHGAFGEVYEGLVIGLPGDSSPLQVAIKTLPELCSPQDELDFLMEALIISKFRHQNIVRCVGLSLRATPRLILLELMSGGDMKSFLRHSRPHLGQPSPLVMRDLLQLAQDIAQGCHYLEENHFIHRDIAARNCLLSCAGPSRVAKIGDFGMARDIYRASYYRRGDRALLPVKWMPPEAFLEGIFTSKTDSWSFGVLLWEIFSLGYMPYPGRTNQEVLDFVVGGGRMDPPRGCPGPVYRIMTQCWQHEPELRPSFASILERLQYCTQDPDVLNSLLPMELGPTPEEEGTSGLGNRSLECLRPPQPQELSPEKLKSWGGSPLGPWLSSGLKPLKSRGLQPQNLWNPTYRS
The subject of test [10] is Mast/stem cell growth factor receptor Kit (Homo sapiens), P10721 [V560G]. The conditions noted are these: at 0.1 µM.

Chain of Mast/stem cell growth factor receptor Kit (Homo sapiens) (P10721 whole entry): as the sequence (P10721 whole entry T670I) above, with I670T counted along it
Chain of Mast/stem cell growth factor receptor Kit (Homo sapiens), P10721 [D816V] (P10721 whole entry D816V): as the sequence (P10721 whole entry T670I) above, with I670T, D816V counted along it

As to `COc1cc2ncn(-c3cc(OCc4ccccc4S(C)(=O)=O)c(C#N)s3)c2cc1OC`, the inhibition came to 7.97% in test [1]; 2.49% in test [2]; 5.22% in test [3]; 3.82% in test [4]; 2.96% in test [5]; 0.98% in [6]. Further, the inhibition in test [7] was 23.3%; in test [8], 69.2%; in test [9], 4%.

Consider `ON=C1CCc2cc(-c3nc(C4CCNCC4)[nH]c3-c3ccncc3)ccc21`, for which the inhibition in test [1] is -4.25%; in test [2], 2.66%; in test [3], 5.8%; in [4], -0.79%; in test [5], -1.23%; in test [10] it was -2.31%. For the same compound, the inhibition in [6] was -1.75%; in [7], 0.93%; in test [8], 6.86%; in [9], 1.01%.

Turning to `CN(C)CCCn1c(-c2nonc2N)nc2cnccc21`, the inhibition was 3.91% in [1]; 4.66% in [2]; 2.49% in test [4]; 0.58% in test [5]; -1.36% in test [10]; -1.19% in test [6]. Besides, the values for the inhibition in [7], in test [8] and in test [9] were 2.27%, 4.6% and 3.86%, respectively.

For `Cc1ccc2c(c1)/C(=N/Nc1ccc(S(N)(=O)=O)cc1)C(=O)N2`, the inhibition was 80.1% in [1]; -0.66% in test [2]; -3.04% in test [3]; 3.2% in test [4]; 54.4% in test [5]; 1.27% in test [10]. In addition, the inhibition in [6] stood at 24.4%; in test [7], 1.15%; in test [8], 3.66%; in test [9], 0.21%.

With `COc1cc2ncnc(Nc3ccc(C)c(O)c3)c2cc1OC`, the inhibition in [1] came out at 40.5%; in [2], 44%; in test [3] it was 88.3%; in test [4] it was 3.54%; in [5], 2.94%; in [10], 5.53%. In addition, the inhibition is 35.8% in test [6], 25% in [7], 72.2% in test [8] and 6.58% in test [9].

As for `CC(C)c1ccc2c(c1)NC(=O)/C2=N/Nc1ccc(S(N)(=O)=O)cc1`, the inhibition is 31.5% in test [1]; -0.12% in test [2]; 1.26% in test [3]; 0.1% in [4]; 5.91% in [5]; 9.17% in [10]. Further, the inhibition came to 19.4% in [6], 1.79% in [7], 8.63% in [8] and 1.63% in test [9].

On to `[O-][S+]1CCN(Cc2ccc(-c3ccc4ncnc(Nc5ccc(OCc6ccccc6)c(Cl)c5)c4c3)o2)CC1`, for which the inhibition in test [1] is 0.65%; in [2] it was -2.21%; in test [3], -2.37%; in test [4] it was 4.79%; in test [5], 4.66%; in [10] it was -1.31%. The inhibition in test [6] is -1.84%; in test [7], 1.46%; in [8] it was 5.8%; in test [9], 2.41%.

On to `Cc1ccc(Nc2ccnc(Nc3cccc(C(N)=O)c3)n2)cc1O`, for which the inhibition in [1] was 42.7%; in test [2] it was 14.9%; in test [3], 54.3%; in test [4] it was 2.19%; in test [5], 5.43%; in test [10] it was 3.09%. For the same compound, the inhibition turned out to be 21.1% in [6], 29.2% in test [7], 72.2% in test [8] and 4.36% in test [9].

Turning to `CCS(=O)(=O)c1ccc(OC)c(Nc2nccc(N(C)c3ccc4c(C)n[nH]c4c3)n2)c1`, the inhibition in test [1] is 88.5%; in [2], 6.18%; in [3], 23.9%; in test [4] it was 5.56%; in test [5] it was 6.79%; in test [10], 0.4%. For the same compound, the inhibition was 11.8% in test [6], 26.2% in test [7], 60.2% in test [8] and 7.51% in test [9].

Take `Nc1nccc(C#Cc2cncnc2Nc2ccc(OCc3cccc(F)c3)c(Cl)c2)n1`: the inhibition in [1] is 2.68%; in [2], 3.2%; in test [3] it was 2.1%; in test [4] it was 1.97%; in test [5] it was 1.54%; in [10], -1.72%. Also, the inhibition was 1.13% in [6], 1.54% in test [7], 8.03% in [8] and 3.49% in test [9].

With `NC(=O)c1sc(-n2cnc3ccccc32)cc1OCc1ccccc1Br`, the inhibition is 5.34% in [1]; 2.22% in [2]; 4.99% in test [3]; 1.31% in [4]; 4.08% in test [5]; -5.3% in [10]. Besides, the inhibition was -0.34% in test [6], 3.94% in test [7], 5.49% in test [8] and 4.25% in [9].

Regarding `CCn1c(-c2nonc2N)nc2c(C#CC(C)(C)O)nc(OCCNC)cc21`, the inhibition in test [1] was 6.66%; in [2] it was 4.65%; in [3], 3.95%; in [4], 0.61%; in test [5] it was 3.65%; in test [10], -4.02%. The inhibition came to 4.6% in test [6], 2.55% in [7], 2.44% in test [8] and 5.09% in test [9].

`COc1cccc(-n2ncc3c(N/N=C/c4ccc(C)cc4)ncnc32)c1`: the inhibition was 10.6% in test [1]; 2.8% in [2]; 6.2% in test [3]; 0.52% in test [4]; 4.07% in [5]; -2.84% in [10]. The inhibition was -2.13% in [6], 7.28% in test [7], 21.3% in test [8] and 4.23% in [9].

Take `NS(=O)(=O)c1ccc(-c2cc3ccncc3cc2OCc2ccccc2)cc1`: the inhibition in [1] came out at 8.06%; in test [2], 2.17%; in test [3], 3.92%; in test [4], 2.02%; in [5] it was 4.23%; in test [10], 0.41%. The inhibition in test [6] was determined as 0.33%; in [7], 1.15%; in [8], 3.87%; in test [9], 6.08%.

Take `CN(C)c1cc2c(Nc3ccc4c(cnn4Cc4ccccc4)c3)ncnc2cn1`: the inhibition in test [1] was 3.38%; in test [2] it was 4.89%; in test [3], 2.07%; in test [4], 3.06%; in test [5], -0.32%; in test [10], -2.8%. In addition, the inhibition in test [6] turned out to be 2.75%; in test [7] it was 5.16%; in test [8], 22.6%; in test [9], 1.81%.

In the case of `NC(=O)c1cccc(Nc2nccc(Nc3cccc(F)c3)n2)c1`, the inhibition was 82.6% in [1]; -0.14% in [2]; 2.14% in [3]; 0.52% in [4]; 7.62% in test [5]; 2.06% in test [10]. Besides, the inhibition in test [6] was 32.6%; in test [7], 2.44%; in test [8], 15%; in test [9] it was 0.75%.

As for `CCn1c(-c2nonc2N)nc2ccc(F)cc21`, the inhibition in [1] is 6.81%; in test [2] it was 6.28%; in test [3], 3.76%; in test [4], 3.59%; in test [5], 6.26%; in [10], -1.12%. Also, the inhibition in test [6] is -0.91%; in test [7], 2.91%; in test [8], 2.85%; in test [9] it was 3.51%.

By inhibition is commonly meant the drop in the measured response relative to a control, in per cent.
